Data: PubChem BioAssay (NCATS)
Results filed as inconclusive are left out. Activity calls are given as the source filed them. Calls follow the shape of the dose curve; as a rule, active = well fitted cell-killing curve with a large enough effect; inconclusive = small, poorly fitted or top-dose-only effect, or effect the other way; inactive = flat fitted curve, though single readings scatter.

Tests used:
Experiment in all cases: Primary qHTS to identify gynecologic anti-cancer compounds using libraries of approved drugs and bioactive compounds (AID 1345084); also: nearly all actives have a fitted effect of over 55% in size
Details in all cases: Gynecologic cancer cell panel viability, ATPlite luminescence, 48 h; series mostly up to 57.5 µM
[1] = test system: PA-1
Procedure, shortened: (§1)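 Cells, 1,000 per well, plated 16 h, then exposed 48 h at 37 C to compounds. Viability by ATPlite luminescence after 15 min at room temperature.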

[2] = test system: SKOV3
Procedure, shortened: as §1

[3] = test system: Tov-21-G
Procedure, shortened: as §1

[4] = test system: Tov112D
Procedure, shortened: as §1
% is scaled to controls: 0 for no effect and ±100 for the full control effect.

C/C=C(/C)C(=O)O[C@H]1C[C@]2(C)O[C@@H]2[C@@H](OC(C)=O)[C@@]2(C)CC[C@@](O)(C(C)C)[C@H]12
inactive: Potency [1] | Potency [2] | Potency [3] | Potency [4]

CC1OC(OC2C(OC3C(O[C@H]4CC[C@@]5(C)C(CC[C@]6(C)C5CC=C5C7CC(C)(C)CC(O)[C@]7(C)CC[C@]56C)C4(C)C)OC(C(=O)O)C(O)C3O)OCC(O)C2O)C(O)C(O)C1O (some centres not stated)
inactive: activity change, negative = cytotoxicity [1] 30% [at 11.6 µM] | activity change, negative = cytotoxicity [2] 7.87% [at 11.6 µM] | activity change, negative = cytotoxicity [3] 6.64% [at 11.6 µM] | activity change, negative = cytotoxicity [4] 1.05% [at 11.6 µM]

COc1c2cc(c(O[C@@H]3O[C@H](CO)[C@@H](O)[C@H](O)[C@H]3O)c1OC)CCCCC(O)CCc1ccc(O)c-2c1 (some centres not stated)
inactive: Potency [1] | Potency [2] | Potency [3] | Potency [4]

Cn1cc(CCn2cnc(-c3cnn(C)c3)c2-c2ccc(C#N)cc2)cn1
inactive: Potency [1] | Potency [2] | Potency [3] | Potency [4]

C=C(C)[C@@H]1CC[C@]2(C(=O)O)CC[C@]3(C)[C@H](CCC4[C@@]5(C)CCC(=O)C(C)(C)C5C(O)C[C@]43C)C12 (some centres not stated)
inactive: Potency [1] | Potency [2] | Potency [3] | Potency [4]

C=C(C(=O)O)[C@@H]1CC[C@@]2(C)CC[C@@H](O)C(=C)C2C1 (some centres not stated)
inactive: Potency [1] | Potency [2] | Potency [3] | Potency [4]

CC1=CC(=O)C(=C(C)C)CC2C(C)(O)CCC12O (configuration not stated)
inactive: Potency [1] | Potency [2] | Potency [3] | Potency [4]

Cc1ccc(-c2c(-c3nn(C)c4ncnc(N5CC[C@H](N6CCCCC6)C5)c34)cnn2C)cc1
inactive: Potency [1] | Potency [2] | Potency [3] | Potency [4]

CC1(C)C2CC[C@]3(C)C(C(=O)C=C4[C@H]5C[C@@](C)(C(=O)O)CC[C@]5(C)CC[C@]43C)[C@@]2(C)CC[C@@H]1O (some centres not stated)
inactive: Potency [1] | Potency [2] | Potency [3] | Potency [4]

FC(F)(F)Oc1ccc(-c2ccc3nnc(C(F)(F)F)n3c2)cc1
inactive: Potency [1] | Potency [2] | Potency [3] | Potency [4]

CC1=CC2=C(C)C(=O)[C@](C)(O)[C@H](O)C2=CO1
inactive: Potency [1] | Potency [2] | Potency [3] | Potency [4]

C=C1CCC2C(C)(C)CCC[C@]2(C)[C@H]1CC/C(C)=C/C(=O)O (some centres not stated)
inactive: Potency [1] | Potency [2] | Potency [3] | Potency [4]

COC(=O)C1=CO[C@@H](O[C@@H]2O[C@H](CO[C@@H]3O[C@H](CO)[C@@H](O)[C@H](O)[C@H]3O)[C@@H](O)[C@H](O)[C@H]2O)[C@@H]2C(CO)=CC[C@H]12
inactive: Potency [1] | Potency [2] | Potency [3] | Potency [4]
